The text below walks through data of PubChem BioAssay AID1626 (SRMLSC, 2009).

The campaign covered roughly 220,000 compounds. About 2,000 (0.91%) were called active. Roughly 2% stayed inconclusive and do not appear here. Rule as the data show it: inconclusive = inhibition above about 80% without an active follow-up result; inactive = below that; test concentration not stated here. These entries were drawn from the full list. Potency and affinity values are given separately.

This experiment is described as follows: M. tuberculosis H37Rv growth inhibitors, H37Rv strain (AID 1626).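 Also: bacteria incubated seven days before Alamar blue readout; 0% = bacteria only wells and 100% = bacteria with antibiotic wells.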 Particulars: active compounds read high, concentration not given here.
For orientation: inhibition means the change of the read-out against control, counted positive when it falls. For the molecule `CC(C)CN(C(=O)COC(=O)c1ccc(-c2ccccc2)cc1)C1CCS(=O)(=O)C1` (configuration not stated), the inhibition is 4.21% (inactive).
The same measure for `CCc1ccc2[nH]c(=O)c(C(c3nnnn3CCOC)N3CCN(c4ccccc4)CC3)cc2c1` (configuration not stated): 2.21% (inactive); for `COc1ccc2cc(C(c3nnnn3CCc3ccccc3)N3CCC(O)CC3)c(=O)[nH]c2c1` (configuration not stated): 4.28% (inactive); for `O=C(Cn1c(-c2cscn2)nc2ccccc21)Nc1ccc2ccccc2c1`: 5.71% (inactive).
As to `CC(=O)NCCn1c(SCC(=O)c2ccc(Cl)cc2)nc2ccccc2c1=O`, the inhibition was -2.5% (inactive).
The same measure for `Cc1ccc(NC(=O)c2ccc([N+](=O)[O-])cc2Cl)nc1`: 1.78% (inactive); for `Cc1c(C(=O)N2CCCCC2)sc(NC(=O)C2CC2)c1C#N`: -1.68% (inactive).
As to `Cc1c(C(=O)N2CCCCC2)sc(NC(=O)C(C)C)c1C#N`, the inhibition is -2.5% (inactive).
For `CCCC1=NN(C(=O)Cc2ccc(OC)c(OC)c2)C(O)(C(F)(F)F)C1` (configuration not stated), the inhibition is 7.79% (inactive).
The same measure for `COc1ccc(-c2oc3ccccc3c(=O)c2OC(C)=O)cc1`: 67.5% (inactive); for `O=C(O)COc1c(-c2ccco2)oc2ccccc2c1=O`: -8.35% (inactive); for `CCC(C)NS(=O)(=O)c1ccc(NC(C)=O)cc1` (configuration not stated): -1.33% (inactive).
As for `CC(C)OCC(O)CS(=O)Cc1ccccc1` (configuration not stated), the figure is -8.07% (inactive); as for `CCC(=O)Nc1ccc2nc(C)n(CC(=O)Nc3ccccc3)c(=O)c2c1`, -7.72% (inactive).
On to `N=c1c2c(ncn1Cc1ccco1)Oc1ccc3ccccc3c1C2c1ccccc1` (configuration not stated), for which the inhibition was 20.9% (inactive).
As for `COc1ccc(C2c3ccc4ccccc4c3Oc3ncn(Cc4ccco4)c(=N)c32)cc1OC` (configuration not stated), the figure is 8.86% (inactive); as for `Cc1cnc(C(=O)OCC(=O)Nc2ccc(Oc3ccccc3)cc2)cn1`, 38% (inactive).
As for `Brc1ccc2[nH]c3c(N4CCc5ccccc5C4)ncnc3c2c1`, the figure is 5.42% (inactive).
As to `Cc1ccc2c(c1)c1ncnc(N3CCN(c4ccccc4)CC3)c1n2C`, the inhibition was 0.76% (inactive).
For the molecule `Cc1ccc2c(c1)c1ncnc(N3CCC4(CC3)OCCO4)c1n2C`, the inhibition is -2.11% (inactive).
Regarding `Fc1ccc2[nH]c3c(N4CCc5ccccc5C4)ncnc3c2c1`, the inhibition was 4.31% (inactive).
As for `CCN(CC(=O)NCc1cccs1)C(=O)c1ccc(S(=O)(=O)N(C)C)cc1`, the inhibition was 2.21% (inactive).
As for `COc1cccc(NC(=O)CN2CCN(S(=O)(=O)c3ccc(F)cc3)CC2)c1`, the figure is -7.83% (inactive).
As for `O=C1/C(=C\c2ccc(Cl)c(Cl)c2)N2CCC1CC2`, the inhibition is 15.2% (inactive).
The same measure for `Cc1ccc(NC(=O)CCC(=O)NNC(=O)COc2ccccc2)c(C)c1`: 2.24% (inactive); for `Cc1ccc(NC(=O)C(=O)NCCOc2ccc(Cl)cc2)c(C)c1`: 7.98% (inactive).
The same measure for `CCOC(=O)Nc1ccc(C)cc1C`: 0.47% (inactive); for `CCOc1ccc(NC(=O)CNc2ccc(C)cc2Cl)cc1`: -1.87% (inactive).
As for `COc1ccc(NCC(=O)Nc2ccc(Br)cc2F)c(OC)c1`, the figure is 75.1% (inactive); as for `Cc1ccc(NC(=O)CNc2ccc(OC(C)C)cc2)c(C)c1`, 46.8% (inactive).
Take `CCOc1ccc(OCCC(=O)Nc2ccc(F)cc2C)cc1`: the inhibition was -6.9% (inactive).
The same measure for `COc1ccc(Cl)cc1NC(=O)CNc1ccc(F)cc1C`: 6.38% (inactive).
Regarding `C[C@@H]1CC[C@]2(O[C@@H](CCO)C[C@@H](O)[C@@H]2O)O1`, the inhibition is -6.09% (inactive).
`Cc1nc2sc(C(c3cccc(F)c3)N3CCC(C)CC3)c(O)n2n1` (configuration not stated): the inhibition is -7.23% (inactive).
The same measure for `O=S(=O)(c1ccc(Cl)c(S(=O)(=O)N2CCCC2)c1)N1CCCC1`: -11.7% (inactive).
`CC(=O)c1ccc(N2CCN(C(=O)C3(S(=O)(=O)c4ccc(Cl)cc4)CC3)CC2)cc1`: the inhibition was 1.33% (inactive).
The same measure for `Cc1cc(N2CCN(C)CC2)nc2ccc(NC(=S)N3CCCCC3)cc12`: 30.4% (inactive); for `CN(C(=O)COc1ccc(S(=O)(=O)N2CCOCC2)cc1[N+](=O)[O-])C1CCS(=O)(=O)C1` (configuration not stated): -7.08% (inactive).
With `COc1ccc(NC(=O)c2cccnc2N2CCOCC2)cc1`, the inhibition is 4.7% (inactive).
The same measure for `COc1ccccc1NC(=S)N(CCCN1CCOCC1)Cc1cccs1`: -3.58% (inactive); for `O=C(COC(=O)c1ccc([N+](=O)[O-])s1)NCc1ccccc1`: 17.7% (inactive); for `CCc1cccc2c(C(=O)COC(=O)c3ccccc3)c[nH]c12`: 7.6% (inactive).
As for `CCc1cccc2c(C(=O)COC(=O)c3ccc(O)cc3)c[nH]c12`, the figure is 2.75% (inactive); as for `Cc1[nH]c2ccccc2c1C(=O)COC(=O)c1ccc([N+](=O)[O-])s1`, 99.3% (inactive).
The same measure for `CCN(C(=O)CCCC(=O)N(CC)c1ccccc1)c1ccccc1`: -1.06% (inactive); for `Cc1cc(C)nc(SCC(=O)Nc2ccc(S(=O)(=O)Nc3onc(C)c3C)cc2)n1`: -9.62% (inactive).
As for `CC(C)(C)CN1CCNC(=O)C1CC(=O)N1CCN(c2ccccc2)CC1` (configuration not stated), the inhibition is -2.51% (inactive).
The same measure for `O=C(NCc1cccc(C(F)(F)F)c1)c1cc(Cl)ccc1Cl`: 15% (inactive); for `CC1=Nc2ccccc2/C1=C\c1nc(-c2ccc(F)cc2)oc1O`: 54.8% (inactive); for `CC1=Nc2ccccc2/C1=C\c1nc(-c2ccccc2)oc1O`: 3.61% (inactive).
In the case of `O=C(CSCc1ccc(C(=O)O)cc1)Nc1ccc2ccccc2c1`, the inhibition is 35.7% (inactive).
As for `CC(C)(C)CC(C)(C)NC(=O)CSCC(=O)Nc1ccc2ccccc2c1`, the figure is -8.35% (inactive); as for `O=C(O)CSCC(=O)NCc1ccccc1`, -2.1% (inactive).
`CC(C)c1ccc(CNC(=O)CCc2ccccc2)cc1`: the inhibition is 6.15% (inactive).
As for `CCN(CC)C(=N)/C(C#N)=N/Nc1ccccc1`, the figure is -13.5% (inactive); as for `Cn1cccc1C(=O)NC(=O)COC(=O)CNC(=O)c1ccc(Cl)cc1Cl`, -13% (inactive).
As for `O=C(Cn1nc(C(F)(F)F)c2c1CCCC2)Nc1ccc2c(c1)OCO2`, the figure is -0.66% (inactive).
For the molecule `CCOc1ccc(C2=NNC(c3cccnc3)=Nc3ccc(OC)cc32)cc1`, the inhibition was 1.63% (inactive).
As for `N#CCCn1c(C(C#N)(CCC#N)CCC#N)nc2ccccc21`, the figure is -2.99% (inactive).
The same measure for `COc1ccc(S(=O)(=O)N=C2C=C(C)C(=O)C(C)=C2)cc1`: -5.5% (inactive); for `COc1ccc(C(=O)ON=C2C=C(C)C(=O)C(C)=C2)cc1`: -2.82% (inactive).
As for `COc1cc(C(C(=O)NC(C)(C)C)N(Cc2ccc3c(c2)OCO3)C(=O)c2cnccn2)cc(OC)c1OC` (configuration not stated), the figure is -6.38% (inactive); as for `CCOC(=O)C[C@H]1c2ccccc2S(=O)(=O)N1c1cccc(OC)c1`, -8.13% (inactive); as for `CC(=O)Nc1sc2c(c1CN1CCCC1)CCCC2`, -3.09% (inactive).
Turning to `CC(=O)Nc1sc2c(c1CN1CCN(C)CC1)CCCC2`, the inhibition is -1.53% (inactive).
Regarding `COc1cccc(C(=O)Nc2ccc(NC(C)=O)cc2)c1`, the inhibition was -16.8% (inactive).
The same measure for `CC1CCCN(C(=O)Cn2cnc3c2c(=O)n(C)c(=O)n3C)C1` (configuration not stated): 10.5% (inactive); for `CC1Cc2ccccc2N1C(=O)COC(=O)CNC(=O)c1ccc(Br)o1` (configuration not stated): -10.5% (inactive).
As to `Cc1cc(C(=O)OCC(=O)N2c3ccccc3CC2C)c(C)o1` (configuration not stated), the inhibition was 7.82% (inactive).
As for `O=C(OCC(=O)N1CCc2ccccc21)c1cccnc1`, the figure is -5.16% (inactive); as for `CC1Cc2ccccc2N1C(=O)COC(=O)c1ccc(O)cc1` (configuration not stated), 2.09% (inactive).
As to `O=C(OCC(=O)N1CCCc2ccccc21)c1ccc(Cl)nc1`, the inhibition was 60.1% (inactive).
Turning to `CC1Cc2ccccc2N1C(=O)COC(=O)c1cccnc1Cl` (configuration not stated), the inhibition was 3.35% (inactive).
For the molecule `NC(=O)CC[C@@H]1NC(=O)[C@@H]2CCCN2C(=O)c2cc([N+](=O)[O-])cc(I)c2NCCCC[C@@H](C(=O)NC(CC(=O)O)C(N)=O)NC1=O` (some centres not stated), the inhibition is 0.47% (inactive).
As for `Cc1ccc(NC(=O)CSc2nnc(-c3n[nH]c4ccccc34)n2-c2ccccc2)c(C)c1`, the figure is 14.9% (inactive); as for `COc1ccc(Cl)cc1Nc1nc(C)cc(C)c1C(N)=O`, -2.67% (inactive).
For `Cc1cc2c(sc3ccccc32)c(C)n1`, the inhibition is 5.03% (inactive).
On to `O=Cc1ccc(N2CCCC2)o1`, for which the inhibition is 46.4% (inactive).
With `CN1C(=O)C(=Cc2ccc(N3CCOCC3)o2)C(=O)N(C)C1=O`, the inhibition is 5.8% (inactive).
Turning to `O=C(Nc1cccc2ncccc12)C12CC3CC(CC(C3)C1)C2`, the inhibition is -10% (inactive).
With `Cc1ccccc1OCc1nnc(SCC(=O)NCc2ccccc2)n1C`, the inhibition was 2.63% (inactive).
The same measure for `Cc1ccccc1C(=O)NC1CCN(CC(=O)NCc2cccs2)CC1`: 2.61% (inactive); for `Cc1ccc(N/C=C/C(=O)c2sc(-c3ccccc3)nc2C)cc1`: 3.94% (inactive).
For the molecule `COc1ccc(/C=C/C(=O)c2sc(-c3ccccc3)nc2C)cc1`, the inhibition was 6.03% (inactive).
As for `COc1cc(S(=O)(=O)N2CCCCC2)ccc1NC(=O)Cc1ccccc1`, the inhibition was -1.81% (inactive).
The same measure for `Cc1ccc(CNC(=O)COC(=O)c2cnc(C)cn2)cc1`: 0.26% (inactive); for `COC1=C(Nc2ccccc2)C(=O)c2ccccc2C1=O`: 13.5% (inactive); for `COC1=C(Nc2ccc(OC)cc2)C(=O)c2ccccc2C1=O`: 8.34% (inactive).
Consider `COc1cccc(-c2nc(-c3ccc(C(=O)O)cc3)no2)c1`, for which the inhibition was -12.7% (inactive).
As for `O=[N+]([O-])c1cc(CN2CCCC2)c2cccnc2c1O`, the figure is -5.59% (inactive); as for `O=[N+]([O-])c1cc(CN2CCN(c3ccccc3)CC2)c(O)c2ncccc12`, 77.9% (inactive).
`COc1ccc(NC(=O)C2C3CCC(C3)C2C(=O)O)cc1OC` (configuration not stated): the inhibition is 6.44% (inactive).
For `COCCC(=O)Nc1ccc2c(c1)CN(C(=O)CCSC)CC2`, the inhibition is 3.42% (inactive).
As for `CCn1c(CNc2ccc(OC)cc2)nnc1SCC(=O)Nc1ccc(F)cc1`, the figure is -10.9% (inactive); as for `CCn1c(CNc2ccc(F)cc2)nnc1SCC(=O)Nc1ccc(OC)cc1`, 2.51% (inactive).
The same measure for `CCn1c(CNc2ccccc2Cl)nnc1SCC(=O)NCc1ccccc1`: -4.41% (inactive).
As for `CCn1c(CNc2ccccc2Cl)nnc1SCCN1CCCCC1`, the figure is -2.66% (inactive).
